{
  "source": "paper PMC12136788",
  "binders": {"B1": {"name": "chr11:46542767:46542868:-|CDS|ENSG00000110497|msi1|total|mutant (ssRNA)", "RNA": "GGGAGUUCUACAGUCCGACGAUCAACACGCUCCGCAACCUCAGUCUGGGUCCUACCCGCCGCUCUUUGGGAGGGCCUCUGUCCCGCCACCCUUCCCGGUAUCACCGAGAAACCGCUCCUGGGUUGACAGGAUCUGAGUGGACCCAACAGAGGAUUGAGCAUCA"}, "B2": {"name": "chrX:21994482:21994713:+|3pUTR|ENSG00000102172|msi1|total|mutant (ssRNA)", "RNA": "GGGAGUUCUACAGUCCGACGAUCCAGCUGAAGGAUGGUCCGACAGCACAGCGAAGACUGCUAAAUGCACUGACCCCCCCCAUCCGAAUGUGAUUUUUGUUCCUUUUUAUUUCUCUGUGGGCUUUUGUUUUUGUUUUUGUUUUGCAACAGAGGAUUGAGCAUCA"}, "B3": {"name": "chr19:41261474:41261596:+|3pUTR|ENSG00000167601|msi1|total|mutant (ssRNA)", "RNA": "GGGAGUUCUACAGUCCGACGAUCUCUAAAGGUCCACAGGUCCCGACUAUCCGGUGCAAUUUCAAGGUUCUAACCCUAUACUGCCGUAUUCUUUGGGGUGCCCCUCUCCUUCUCCGCUAUCAUUGCUUCCUCCUCCCCAACUGUCAACAGAGGAUUGAGCAUCA"}, "B4": {"name": "ENSG00000198589:be:win_4151|CDS|ENSG00000198589|bound_else_gene|NA|bound_elsewhere_windowed (ssRNA)", "RNA": "GGGAGUUCUACAGUCCGACGAUCCGGCUACACAUGAACUGGAAAAUAUUGAACCUACUCAAGGCCUUUCAAUAGAAGCCUCUGUGACAUUUUUGCAGAGGCUAAUUAGCCUUGUGGAUGUGCUUAUAUUUGCAAGUUCUCUUGCAACAGAGGAUUGAGCAUCA"}, "B5": {"name": "ENSG00000198589:be:win_9651|3pUTR|ENSG00000198589|bound_else_gene|NA|bound_elsewhere_windowed (ssRNA)", "RNA": "GGGAGUUCUACAGUCCGACGAUCCUUCAAGUGGUCCCUCUUUUUUUCCUACACACUCAGCUCUUCUCUAAAAGCAAGGAUUUGGAAUGAACAAUUCAGUUUGACAGAAAAAGCUGAAUAAAAUGGCAUCUGUAAUUGAAUUGUCAACAGAGGAUUGAGCAUCA"}, "B6": {"name": "chr13:20822168:20822271:-|CDS|ENSG00000132953|unk|total|mutant (ssRNA)", "RNA": "GGGAGUUCUACAGUCCGACGAUCUCGAAAAAUCAGAGAAGAUUCAGAUAUGGCACAAGAUUCUCUGCAGUGCCUUGCCCAGUCCGCUUCUCUUCAUGGACCCAUCUUCCCAGAUGAAGGAUCACAAGUUGAUUAUCCCGCACACAACAGAGGAUUGAGCAUCA"}, "B7": {"name": "chr1:232398519:232398625:-|3pUTR|ENSG00000116991|unk|total|mutant (ssRNA)", "RNA": "GGGAGUUCUACAGUCCGACGAUCACAGCCGUUUUAUUUCCACAGCCACAUUACCACCGCAAUAAGAAAGGAGGCACCGUACACCGUUGGAAAAGCUUUGUGGGGGGAUUAAAAAAAAAAAAAAGCACUGUUGUGUUUAACACUCAACAGAGGAUUGAGCAUCA"}, "B8": {"name": "chr20:1375301:1375603:-|CDS|ENSG00000088832|control|control|control (ssRNA)", "RNA": "GGGAGUUCUACAGUCCGACGAUCGGUAUGCUCUCUCAUUUGUUUUGUUUUGCUUUCUAGUAUUUACCUUUUAUAUUUUUUUAUAGGUGGCAUAUUUAUACGGUUCAAAAAUAAAAAAAGUGAAAAGUCUCACCCUCAUGCCAUCAACAGAGGAUUGAGCAUCA"}, "B9": {"name": "chr19:34469546:34469571:+|3pUTR|ENSG00000126261|msi1_unk|total|mutant (ssRNA)", "RNA": "GGGAGUUCUACAGUCCGACGAUCGUUGCCUUUUUAAUGUAAAUACCCGCCGGUAUCAUUAACCGUUUCAAAAUAUUGUGGUUCCGUAAAGUUGAUACCUGGUUAUAAAUAUUAUGCCUUUAUUUUUGGCCCGAAGAAGAAUUACAACAGAGGAUUGAGCAUCA"}, "B10": {"name": "ENSG00000136451:be:win_3151|3pUTR|ENSG00000136451|bound_else_gene|NA|bound_elsewhere_windowed (ssRNA)", "RNA": "GGGAGUUCUACAGUCCGACGAUCUGAGACAGACUUCCUACAUCAGGGACAGGUAUCUGUGUGUCAUUAUACAAAACAGUUCUAGGGGGUUGAACUACAUAGUAAAAAAAUAAAAUAAAUAGUACUUAGUGUAAAAUAAUUUUACAACAGAGGAUUGAGCAUCA"}, "B11": {"name": "chr4:65323451:65323552:-|3pUTR|ENSG00000145242|msi1|FALSE|unique (ssRNA)", "RNA": "GGGAGUUCUACAGUCCGACGAUCAUCAAGAAAAAGUACAAUACAGGGUGUAUAUUUAUUUUUUGUGUUAUAAAGUUUACUUUUAGUUGCUCUUCUAGAGAUUAUUAGGUAAUAAAUGUGUAUAUACUGUAUAAUUUGCAAUAUCAACAGAGGAUUGAGCAUCA"}, "B12": {"name": "ENSG00000136451:be:win_3201|3pUTR|ENSG00000136451|bound_else_gene|NA|bound_elsewhere_windowed (ssRNA)", "RNA": "GGGAGUUCUACAGUCCGACGAUCAACAGUUCUAGGGGGUUGAACUACAUAGUAAAAAAAUAAAAUAAAUAGUACUUAGUGUAAAAUAAUUUUAUAAAUGAUCUUUUGUACUUUAGGACAUUAAAUUGUACAACUUUUGUAUAUCAACAGAGGAUUGAGCAUCA"}, "B13": {"name": "chr19:34469546:34469571:+|3pUTR|ENSG00000126261|msi1_unk|FALSE|overlapping (ssRNA)", "RNA": "B9 RNA with C49U, C50A, C62U, C63A, C83U, C84A, C130U, C131A"}, "B14": {"name": "chr18:68676332:68676434:-|3pUTR|ENSG00000166479|msi1_unk|FALSE|overlapping (ssRNA)", "RNA": "GGGAGUUCUACAGUCCGACGAUCAUCAAGAUUAUGAGGUUAAAAAUAAUGUGGUUUUAUAUAGCAUAGUGGUUUUAUUUUGUUAGUUAUUUUUAAAGGAGAAGAAAUGUUACUUUUUAACUUUAUACUCAGUUGCAUUAUCAUCAACAGAGGAUUGAGCAUCA"}, "B15": {"name": "ENSG00000198589:be:win_801|CDS|ENSG00000198589|bound_else_gene|NA|bound_elsewhere_windowed (ssRNA)", "RNA": "GGGAGUUCUACAGUCCGACGAUCUCAUUUUGUUGGAGGCUGUUUGAUUGUAACAUCAAUAAAGUCAAAAGGAAAAGGCUUUCAACACUGUGUGAAAUUUGAUUUCAAGCCACAAAAGUGGUAUAUGGUUACCAUAGUACACAUCAACAGAGGAUUGAGCAUCA"}, "B16": {"name": "chr1:232398519:232398625:-|3pUTR|ENSG00000116991|unk|FALSE|unique (ssRNA)", "RNA": "B7 RNA with C28U, C29A, C56U, C57A, C76U, C77A, C83U, C84A"}, "B17": {"name": "chr18:68676332:68676434:-|3pUTR|ENSG00000166479|msi1_unk|total|mutant (ssRNA)", "RNA": "B14 RNA with U61C, A62C, U66C, A67C, U83C, A84C"}, "B18": {"name": "ENSG00000136451:be:win_3251|3pUTR|ENSG00000136451|bound_else_gene|NA|bound_elsewhere_windowed (ssRNA)", "RNA": "GGGAGUUCUACAGUCCGACGAUCCUUAGUGUAAAAUAAUUUUAUAAAUGAUCUUUUGUACUUUAGGACAUUAAAUUGUACAACUUUUGUAUAUAUAAAAGCUUAGGAACUUUCUGUUUAGCAGGAAGGCAACACAUUCCUACACAACAGAGGAUUGAGCAUCA"}, "B19": {"name": "chr16:46660370:46660459:-|3pUTR|ENSG00000069329|msi1_unk|total|mutant (ssRNA)", "RNA": "GGGAGUUCUACAGUCCGACGAUCAAAAGGAAACCGCUCACCAUACUCCUUUCCAUGUACAUCCAGUGAGGGUUUUAUUACGCCCGGUUUCCCUUCCACCGAUUGUGCCUUUCAGAAAUGCUGAGGCCGGUUUCCCAUUUCUUACAACAGAGGAUUGAGCAUCA"}, "B20": {"name": "chr8:48920054:48920155:-|CDS|ENSG00000019549|unk|FALSE|unique (ssRNA)", "RNA": "GGGAGUUCUACAGUCCGACGAUCACCUAUUCAACUUUUUCUGGGCUGGCCAAACAUAAGCAGCUGCACUGCGAUGCCCAGUCUAGAAAAUCUUUCAGCUGUAAAUACUGUGACAAGGAAUAUGUGAGCCUGGGCGCCCUGAAGCAACAGAGGAUUGAGCAUCA"}, "B21": {"name": "ENSG00000136451:be:win_351|CDS|ENSG00000136451|bound_else_gene|NA|bound_elsewhere_windowed (ssRNA)", "RNA": "GGGAGUUCUACAGUCCGACGAUCUACCAUCGCUGGGGACAGCAGCCGAACUUCGUUGGUCUCGACCAUUGCAGGCAUCUUGUCAACAGUCACUACAUCUUCCUCGGGCACCAACCCCAGUAGCAGUGCCAGCACCACAGCUAUCAACAGAGGAUUGAGCAUCA"}, "B22": {"name": "chr8:103427116:103427218:+|CDS|ENSG00000164934|unk|total|mutant (ssRNA)", "RNA": "GGGAGUUCUACAGUCCGACGAUCGUAUACUGGGAUUGAUCAUCACUGGAAAGAAGCUGUUUUUGCCACAUGUGGACAGCAAGCCGACAUUUGGGAUGAACAAAGAACUAAUCCUAUAUGUUCAAUGACCUGGGGAUUUGACAGCAACAGAGGAUUGAGCAUCA"}},
  "note": "Residue numbers refer to the chain shown, from its start. Over roughly 5,800 sequences, “enrichment r” has its median near 0.54; the highest 2% begin near 16. The list comes from a sample in which the highest values are over-represented; it also holds similar and randomly drawn sequences.",
  "data": [
    {"molecular_target": "MSI1 full-length (mouse, UniProt Q61474 1-362)", "sequence (Q61474 whole entry)": "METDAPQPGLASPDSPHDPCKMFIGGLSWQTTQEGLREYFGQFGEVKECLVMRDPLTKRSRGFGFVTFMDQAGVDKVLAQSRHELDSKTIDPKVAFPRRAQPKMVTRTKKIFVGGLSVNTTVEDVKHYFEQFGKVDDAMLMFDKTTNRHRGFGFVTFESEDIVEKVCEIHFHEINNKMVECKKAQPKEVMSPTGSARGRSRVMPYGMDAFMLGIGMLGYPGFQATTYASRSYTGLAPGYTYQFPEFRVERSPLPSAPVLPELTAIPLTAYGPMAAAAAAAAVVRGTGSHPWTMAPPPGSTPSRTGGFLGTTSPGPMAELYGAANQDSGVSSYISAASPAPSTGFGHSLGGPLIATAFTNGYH", "assay": "nsRBNS (natural sequence RNA bind-n-seq); RBNS binding buffer (assumed for nsRBNS): 25 mM Tris pH 7.5, 150 mM KCl, 3 mM MgCl2, 0.01% Triton X-100, 500 ug/ml BSA, 20 U/ml SUPERase-In, 4 C; UNK is unkempt and MSI1 is Musashi-1; names of the RNAs are library labels; protein concentration not given here; high values mean tight binding", "units": {"binding signal": "enrichment R"}, "values": [
      {"binder": "B1", "binding signal": 0.529},
      {"binder": "B2", "binding signal": 0.697},
      {"binder": "B3", "binding signal": 0.848},
      {"binder": "B4", "binding signal": 0.181},
      {"binder": "B5", "binding signal": 0.318},
      {"binder": "B6", "binding signal": 0.303},
      {"binder": "B7", "binding signal": 0.46},
      {"binder": "B8", "binding signal": 2.12},
      {"binder": "B9", "binding signal": 1.89},
      {"binder": "B10", "binding signal": 15.5},
      {"binder": "B11", "binding signal": 11.9},
      {"binder": "B12", "binding signal": 23.1},
      {"binder": "B13", "binding signal": 35.8},
      {"binder": "B14", "binding signal": 69.1},
      {"binder": "B15", "binding signal": 0.264},
      {"binder": "B16", "binding signal": 18.4},
      {"binder": "B17", "binding signal": 0.295},
      {"binder": "B18", "binding signal": 10.7},
      {"binder": "B19", "binding signal": 0.39},
      {"binder": "B20", "binding signal": 0.478},
      {"binder": "B21", "binding signal": 0.413},
      {"binder": "B22", "binding signal": 0.362}
    ]}
  ]
}
